Results filed as inconclusive are left out. Entries that show only a call come without a potency. The source made the active and inactive calls. Calls follow the shape of the dose curve; as a rule, active = well fitted activation curve with a large enough effect in the repeat runs; inconclusive = weak or mixed curves; inactive = flat fitted curve, though single readings scatter.
Assay: A CellTox Green Cytotoxicity Assay to monitor cytotoxicity in HepG2 cells - 16 hour (AID 1224876); also: nearly all actives have a fitted effect of over 45% in size
Settings: CellTox Green fluorescence; series mostly up to 76.8 µM
Description: National Center for Advancing Translational Sciences [NCATS]
NIH Chemical Genomics Center [NCGC]
U.S. Environmental Protection Agency [EPA]
National Institutes of Environmental Health Sciences [NIEHS]
National Toxicology Program [NTP]
Cell-based models are critical for drug discovery. Determining the natural cytotoxic effects resulting from test compounds is an essential research activity. A CellTox Green Cytotoxicity Assay to monitor cytotoxicity in real time of continues cell culture during 40 hours of the compound treatment was used to screen Tox21 10K library compounds in HepG2 cells. CellTox Green Cytotoxicity Assay is a nonlytic, homogeneous, biofluorescent method to measure cytotoxicity in cell culture after experimental manipulation. The assay system uses a proprietary asymmetric cyanine dye that is excluded from viable cells but preferentially stains the dead cell's DNA. […] Viable cells produce no appreciable increases in fluorescence. Therefore, the fluorescence signal produced by the binding interaction with dead cell DNA is proportional to cytotoxicity.
The mixture of HepG2 cell suspension and reagents were dispensed at 600cells/6 ul/well in 1536-well tissue culture treated black solid bottom plates using a Multidrop dispenser. After the assay plates were incubated at a 37 C/5% CO2 incubator for 5 hours, 23 nL of compounds dissolved in DMSO, positive and negative controls was transferred to the assay plate by a pintool work station. The plates were incubated at 37 C for 40 hours. The fluorescence intensity were measured at 0h, 8h, 16h, 24h, 32h and 40h time points using ViewLux plate reader during compound treatment.
Potency is read from the fitted curve at half-maximal effect.

Structure (SMILES)	Potency
CCCCN(CCCC)C(=S)S	inactive
CCOP(=S)(OCC)Oc1cc(C)nc(N(CC)CC)n1	inactive
O=C(Nc1ccc(F)cc1F)c1cccnc1Oc1cccc(C(F)(F)F)c1	inactive
c1cc[n+]2c(c1)-c1cccc[n+]1CC2	inactive
CC(=O)O.CC(=O)O.CC(=O)O.CC(=O)O.CC(=O)O.CC(=O)O.CC(=O)O.O.O.[Cr].[Cr].[Cr]	inactive
C1=CCC=C1	inactive
CCOC(=O)Cc1ccccc1	inactive
CC1CCCC1	inactive
COP(=S)(OC)Oc1nc(Cl)c(Cl)cc1Cl	inactive
CC(O)C(=O)[O][Hg][c]1ccccc1 (stereo not given)	2.75 µM (active)
ClSC(Cl)(Cl)Cl	inactive
O=C(N[C@@H]1N=C(c2ccccc2F)c2cccc3c2N(CC3)C1=O)c1cc2ccccc2[nH]1	21.3 µM (active)
Clc1ccc(C2(Cn3cncn3)OCCO2)c(Cl)c1	inactive
C[C@]12C/C(=C/O)C(=O)C[C@@H]1CC[C@@H]1[C@@H]2CC[C@@]2(C)[C@H]1CC[C@]2(C)O	inactive
[Cl][Hg][c]1ccccc1	2.75 µM (active)
O=C(O)[C@H](O)[C@@H](O)C(=O)O	inactive
O=[N+]([O-])C(Br)Br	inactive
C=CCOC(=O)c1ccccc1N	inactive
Nc1cc(Cl)ccc1Cl	inactive
C[C@]12Cc3cn[nH]c3C[C@@H]1CC[C@@H]1[C@@H]2CC[C@@]2(C)[C@H]1CC[C@]2(C)O	inactive

Structure (SMILES)	Potency
O.O.O.O.O.O.O.O=S(=O)([O-])[O-].[Co+2]	inactive
c1ccc2nc(N3CCNCC3)ccc2c1	inactive
CCNS(=O)(=O)C(F)(F)C(F)(F)C(F)(F)C(F)(F)C(F)(F)C(F)(F)C(F)(F)C(F)(F)F	inactive
O=[N+]([O-])c1cccc2cccc([N+](=O)[O-])c12	inactive
C=CC(=O)[O][Sn]([CH2]CCC)([CH2]CCC)[CH2]CCC	0.616 µM (active)
COc1nc(C)nc(NC(=O)NS(=O)(=O)c2ccccc2Cl)n1	inactive
Cc1c([N+](=O)[O-])c(C)c([N+](=O)[O-])c(C(C)(C)C)c1[N+](=O)[O-]	inactive
O=[N+]([O-])[O-].[Tl+]	inactive
COc1ccc(Cc2nccc3cc(OC)c(OC)cc23)cc1OC	inactive
COC(=O)C(C)N(C(=O)c1ccco1)c1c(C)cccc1C (stereo not given)	inactive
CCc1cccc(C)c1N(C(=O)CCl)[C@@H](C)COC	49 µM (active)
O.O.O.O=C([O-])[C@H]([O-])[C@@H]([O-])C(=O)[O-].O=C([O-])[C@H]([O-])[C@@H]([O-])C(=O)[O-].[K+].[K+].[Sb+3].[Sb+3]	inactive
CC(=O)C(Cl)C(=O)N(C)C (stereo not given)	inactive
CCCCCCC[CH2][Sn]([Cl])([Cl])[CH2]CCCCCCC	inactive
CC(C)=CC1C(C(=O)OC(C#N)c2cccc(Oc3ccccc3)c2)C1(C)C (stereo not given)	inactive
BrCC(Br)(Br)Br	inactive
O=C1C[C@@H]2OCC=C3CN4CC[C@]56c7ccccc7N1[C@H]5[C@H]2[C@H]3C[C@H]46	inactive
Cc1ccc([N+](=O)[O-])[c]2c1[O][Hg]2	3.01 µM (active)
CC(C)=CCN1CC[C@@]2(C)c3cc(O)ccc3C[C@@H]1[C@@H]2C	inactive
Clc1ccc(C(Cl)(Cl)Cl)cc1Cl	47.9 µM (active)

Source: PubChem BioAssay (Tox21)
